# Screening results (PubChem BioAssay)
# p53 reactivator: re-activators of mutant p53. H1299 p53-A138V BP100-luciferase reporter, luminescence, 24 h. Potency, µM (top dose mostly 92.2 µM), inactives show top-dose activity change, positive = activation, most hits filed as activators. AID 504706. hit rate 0.063% among 320,000; further: potency means the concentration at half of the fitted maximal effect; % of control where 0% means no effect; nearly all actives have a fitted effect of over 45% in size
#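 p53-null H1299 cells stably carrying temperature-sensitive p53-A138V and a BP100-luciferase reporter were pinned with compounds (4-point, 1:5 series) and held 24 hrs at 37 deg C. Luminescence was read 10 min after detection reagent.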
# IL-2 act: activators of IL-2; IL-2 activation reporter assay, cell-based qHTS; stimulated with anti-CD3/CD4/CD28 beads; in transgenic mouse T cells; activation, % (series mostly up to about 46 µM); hit rate 0.065% among 360,000; AID 652025; in the data active means activation above about 50%; inconclusive means mostly about 30% to 49%; further: 0% is about no effect
#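 Unstimulated transgenic mouse T cells preincubated 60 min with compound, then stimulated with anti-CD3/anti-CD4-coated beads plus anti-CD28 for 18 h at 37 degrees C. IL-2 response read as EGFP and DsRed fluorescence by plate cytometry.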
# BRCA1 expr up: BRCA1 expression activation | AID 624202 | hit rate 1.1% among 380,000 | Potency, µM (series often up to 46.1 µM), for the others: at the top dose activation, usual class: activators | MCF7-BRCA1-FFLuc reporter, luminescence, 48 h; response scale: scaled: vehicle 0%, 10 µM genistein 100%; further: potency means the concentration at half of the fitted maximal effect; nearly all actives have a fitted effect of over 80% in size
#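 Activators of BRCA1 expression were detected as increased firefly luciferase luminescence in engineered MCF7 cells after 48 h compound incubation. Signals were scaled to genistein 10 microM as full activation.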
# TCR act: activators of T cell receptors; primary human leukocytes, anti-CD3, IL-2 HTRF, 48 h; Potency, µM (top dose mostly 9.22 µM), without a hit: at the top dose activation of IL-2 secretion, usual class: activators; 330,000 tested, under 10 active; AID 504894; further: % of control where 0% means no effect
#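 1) Mix primary human leukocytes, a-CD3 beads and compound. 2) Incubate 48 hr. 3) Add HTRF IL-2 reagents (a-IL-2-K, a-IL-2-d2).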
# Mito fusion act: inhibitors of mitochondrial division or activators of mitochondrial fusion. Potency, µM (series often up to 46.1 µM), inactives show top-dose growth rescue (activation), hits mostly activators. S. cerevisiae fusion-defective mutant growth rescue, CellTiterGlo 48 h. AID 485298. hit rate 0.23% among 320,000; further: potency means the concentration at half of the fitted maximal effect; % of control where 0% means no effect; nearly all actives have a fitted effect of over 45% in size
#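 Luminescent cell viability in 1536-well qHTS format served as the measure of rescued growth in ts fusion-mutant S. cerevisiae cultured on non-fermentable YPEG for 48 hours at 37C.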
# * hit, by the source's call; ? = inconclusive; . = no result shown; ! = a repeat was not active; [ ] = another dose, or the depositor's remark. The list is not random: actives were taken first. Their share in the collection is about 1.3%. Unless noted, the call rests on the fitted dose curve; in most records, active means well fitted curve in the direction sought with a large enough effect; inconclusive means small, poorly fitted or top-dose-only effect, or another doubt; inactive means no such curve, though single readings can be large; an effect the other way counts as inactive or inconclusive.
SMILES,p53 reactivator,IL-2 act,BRCA1 expr up,TCR act,Mito fusion act
COc1ccc(-c2nc3ccccc3o2)cc1NC(=O)COc1ccc(C)cc1,.,.,0%,.,.
CCCN1CNc2c(c(=O)[nH]c(=S)n2CCc2ccc(OC)cc2)C1,.,.,0%,.,.
CCC(=O)N(Cc1ccco1)c1nc(-c2ccc(OC)cc2)cs1,12%,0,42%,2%[46.1 µM],-4%
O=C(NCCc1c[nH]c2ccccc12)c1cncc(Br)c1,-4%,0,-31%,1%,.
CN(Cc1ccccc1)c1ccc(-c2nc(-c3ccco3)no2)cc1[N+](=O)[O-],.,.,13%,.,.
CC(=O)N1CCN(c2ccc(NC(=O)c3cccc(Cl)c3)cc2)CC1,23%,-1,11µM*,-2%,3%
CCc1ccc(C(=O)NC(=S)Nc2ccc3c(c2)OCCO3)cc1,?,0,6.3µM*,4%[46.1 µM],-10%
Cc1ccc(C(=O)O/N=C(\N)c2cccnc2)cc1[N+](=O)[O-],?,0,11µM*,2%[46.1 µM],-7%
O=S(=O)(Nc1c(Br)cc(Br)c2cccnc12)C1CC1,.,.,0%,.,.
CCOC(=O)c1sc(N(Cc2ccccc2)C(=O)CSc2nnc(C3CC3)n2N)nc1C,12%,-1,8.9µM*,-1%,13%
CC(C)(C)C(=O)Cn1ncc(N2CCOCC2)c(Br)c1=O,16%,0,33%,.,-7%
COc1ccc(C(=O)Nc2ccc(N3CCCCC3)cc2)cc1Br,24%,1,3.5µM*,7%[46.1 µM],-3%
Cc1ccc(-c2n[nH]c(=S)n2Cc2ccccc2)cc1,1%,2,-19%,3%,12%
COc1ccc(-c2cn3ccc4ccccc4c3n2)cc1,28µM*,1,?,0%[46.1 µM],6%
O=C1CNC(=S)N1c1nc(-c2ccccc2)cs1,10µM*,-1,-41%,3%[46.1 µM],5%
Cc1c(C(N)=O)c(-c2ccccc2)nn1-c1ccccc1,-5%,-1,3%,1%[46.1 µM],5%
COc1ccc(-c2cc(C3CC3)nc3sc(C#N)c(N)c23)cc1,-1%,0,-48%,13%,13µM*
CN(C1CCCCC1)S(=O)(=O)c1ccc(NC(=O)c2ccc(Br)o2)cc1,-1%,-1,-44%,-2%,11µM*
Cc1ccc(C(=O)Nc2ccc(N3CCOCC3)cc2)cc1,?,-2,8.9µM*,1%,0%
Cc1ccc2c(c1)COc1c3ccc(C(=O)N4CCOCC4)cc3nn1-2,24%,0,4.5µM*,6%,-2%
Cc1cccc(-n2ncc3c(NCc4cccnc4)ncnc32)c1,?,-4,2.5µM*,0%,4%
CCN(CC)c1ccc(C=N/C(C#N)=C(\N)C#N)cc1,?,0,2.5µM*,-3%,-9%
COc1cc2c3nnc(-c4ccc(F)cc4)c-3cn(Cc3ccccc3F)c2cc1OC,?,87*,-2%,3%,-2%
Fc1ccc(CCNc2ncnc3nc[nH]c23)cc1,.,.,28%,.,.
O=C(CSCc1cnn(-c2ccccc2)c1-n1cccc1)NCc1ccc2c(c1)OCO2,-19%,0,-3%,2%,22µM*
SMILES,p53 reactivator,IL-2 act,BRCA1 expr up,TCR act,Mito fusion act
CC(C)(C)c1ccc(/C=C/C(=O)Nc2ccc3c(c2)OCCO3)cc1,.,.,.,.,15µM*
N#CCOc1ccc2oc(-c3ccco3)cc(=O)c2c1,-4%,.,.,.,-1%
CCCCN1C(=O)/C(=C/C=C2\SCCN2C)SC1=S,?,17,7.1µM*,5%,-10%
Cc1ccc(S(=O)(=O)c2c(O)cc(C)c(NS(=O)(=O)c3ccc(Br)cc3)c2C)cc1,.,.,-61%,.,.
Cc1ccc(Nc2ncccc2C(N)=O)cc1[N+](=O)[O-],?,-5,5.6µM*,2%[46.1 µM],?
Fc1ccccc1-c1ccc(/C=N/Nc2nc3ccccc3[nH]2)o1,35µM*,-2,-34%,2%[46.1 µM],-3%
Cc1cc(C)cc(-n2ccnc2SCC(=O)Nc2ccc3c(c2)OCO3)c1,.,.,11%,.,.
COc1cc2[nH]c(=O)n(Cc3ccc(C(=O)N4CCN(c5cc(Cl)ccc5C)CC4)cc3)c(=O)c2cc1OC,.,.,3%,.,.
Cn1nc(C(=O)N2CCN(c3cccc(Cl)c3)CC2)c2c1-c1ccccc1S(=O)(=O)C2,-11%,-1,-11%,-5%,11µM*
OCc1cn(-c2ccccc2)nc1-c1cc2ccccc2o1,6%,-2,2.5µM*,-17%,9%
Oc1ccc(/C=N/Nc2nccnc2Cl)cc1,?,-1,71%,9%,-2%
O=C(Cc1cccs1)NCc1ccc(Cl)cc1Cl,.,-1,4µM*,3%,1%
CCNc1nc(C#N)nc(Nc2ccccc2)n1,.,.,-45%,.,.
CCCCCCOc1ccc(CC(=O)O)cc1,.,.,10%,.,.
COc1nc(-c2ccccc2)ccc1-c1noc(-c2ccccc2)n1,?,0,6.3µM*,0%,6%
CN1CCN(C(=O)/C=C/c2ccc3c(c2)OCO3)CC1,22%,0,12%,-1%[46.1 µM],4%
CCCC[C@@]1(C2CCCC2)Cc2cc(OCC(=O)O)c(Cl)c(Cl)c2C1=O,1%,0,2%,3%,21µM*!
Cc1ccc2c(cnn2C(=O)CCCC(=O)NCc2ccc(F)cc2)c1,17%,0,81%,-5%,3%
CC(=O)c1ccccc1NC(=O)c1ccc(N2CCCC2=O)cc1,2%,-1,7.9µM*,-1%,1%
N#Cc1c2c(c(Cl)n3c1nc1ccccc13)CCCC2,.,.,-1%,.,.
O=[N+]([O-])c1ccc(NN=Cc2ccco2)nc1,.,-1,10µM*,5%,.
O=C(Cn1cnc2c(oc3nc4c(cc32)CCCC4)c1=O)Nc1ccccc1,1%,1,16%,-2%,-2%
Cc1ccc(NC(=O)C2CCCC2)c(Br)c1,.,0,29%,-2%,.
Cc1ccc2c(cnn2C(=O)CCCC(=O)NC(C)c2ccccc2)c1 (stereo not given),18%,-4,2.5µM*,-4%,2%
NCCN(Cc1ccc(Cl)c(Cl)c1)c1ccc(Br)cn1,.,.,-24%,.,.
O=C(C[n+]1cc(Br)cc(Br)c1)c1ccc2c(c1)CCCC2,.,.,0%,.,.
COc1cc2c(=O)c(S(=O)(=O)c3ccc(F)cc3)cn(Cc3ccccc3C)c2cc1OC,.,.,-17%,.,.
CN(C)c1ccc(CNC(=O)c2ccc(NC(=O)N3CCCCc4ccccc43)cc2)cc1,.,.,7%,.,.
N/C(=N\OC(=O)c1ccc([N+](=O)[O-])cc1)c1cccnc1,?,3,?,-1%[46.1 µM],-1%
